PubChem BioAssay (EPA / NIEHS)
Values joined by “and” are separate entries in the source; they are usually repeats but may differ in a detail not shown here. Equal values may be shown once. Records with an inconclusive call do not appear. A structure can be active in one record and inactive in another. Active and inactive are the calls of the source. Rule for the calls: active = hit-call score of the fitted dose curve at least 0.9, where 1 is the maximum; inconclusive = response in the unintended direction; inactive = score below 0.9.

Assays:
[1] = TOX21_p53_BLA_p2_viability: Viability Assessment in the Tox21 HCT-116 p53 Agonism Beta-lactamase Assay, Phase 2 (AID 2283591);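 note: compound exposure lasted 16 h at 37 °C; actives lower the ATP signal meaning cytotoxicity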
In short: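 Cytotoxicity readout: CellTiter-Glo ATP luminescence, 30 min at room temperature, after the beta-lactamase read. Cells were HCT116 exposed 16 h at 37C to compounds pin-transferred at 217-fold dilution from DMSO stocks.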

[2] = target: Cellular tumor antigen p53 (Homo sapiens) (UniProt P04637); experiment: TOX21_p53_BLA_p2_ratio: Tox21 HCT-116 p53 Agonism Beta-lactamase Assay, Ratio, Phase 2 (AID 2283592)
Cellular tumor antigen p53 (Homo sapiens), sequence (P04637 whole entry, looked up): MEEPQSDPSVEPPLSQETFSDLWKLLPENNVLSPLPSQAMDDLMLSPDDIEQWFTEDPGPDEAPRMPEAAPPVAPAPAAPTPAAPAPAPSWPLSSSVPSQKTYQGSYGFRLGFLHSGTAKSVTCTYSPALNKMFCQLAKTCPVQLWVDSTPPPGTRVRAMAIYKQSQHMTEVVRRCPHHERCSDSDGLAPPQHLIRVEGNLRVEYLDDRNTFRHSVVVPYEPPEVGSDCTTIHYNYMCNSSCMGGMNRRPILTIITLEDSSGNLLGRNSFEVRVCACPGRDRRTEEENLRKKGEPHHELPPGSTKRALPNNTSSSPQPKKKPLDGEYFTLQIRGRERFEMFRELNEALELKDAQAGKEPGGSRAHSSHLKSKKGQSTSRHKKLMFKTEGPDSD
In short: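 Gain-of-signal p53 agonism was scored from the beta-lactamase FRET ratio (460/530 nm, 405 nm excitation) in HCT116 cells treated 16 h at 37C, 5% CO2, with DMSO serving as negative control and baseline.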

[3] = TOX21_p53_BLA_p3_viability: Viability Assessment in the Tox21 HCT-116 p53 Agonism Beta-lactamase Assay, Phase 3 (AID 2283593);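 note: cells exposed to compound for 16 h before reading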
In short: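 Cellular ATP was quantified by CellTiter-Glo luminescence, read after 30 min at room temperature. Beforehand, HCT116 cells (4000/well) received compound 5 h post-seeding, 217-fold diluted from DMSO, then incubated 16 h at 37C.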

[4] = target: Cellular tumor antigen p53 (Homo sapiens) (UniProt P04637); experiment: TOX21_p53_BLA_p3_ratio: Tox21 HCT-116 p53 Agonism Beta-lactamase Assay, Ratio, Phase 3 (AID 2283596)
In short: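 HCT116 p53-bla cells (4000/well) given compound in DMSO (217-fold dilution) after 5 h, incubated 16 h at 37C. CCF4-AM substrate 2 h at room temperature; 460/530 nm emission ratio, gain fitted against DMSO.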

[5] = TOX21_p53_BLA_p4_viability: Viability Assessment in the Tox21 HCT-116 p53 Agonism Beta-lactamase Assay, Phase 4 (AID 2283597);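 note: hits lower the luminescence signal meaning cytotoxicity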
In short: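 Following a 16 h exposure at 37C, the treated HCT116 wells were first read for the FRET ratio. They were then lysed with CellTiter-Glo, and ATP luminescence was recorded after 30 min at room temperature.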

[6] = target: Cellular tumor antigen p53 (Homo sapiens) (UniProt P04637); experiment: TOX21_p53_BLA_p5_ratio: Tox21 HCT-116 p53 Agonism Beta-lactamase Assay, Ratio, Phase 5 (AID 2283599)
In short: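 Beta-lactamase reporter ratio (blue 460 nm over green 530 nm, 405 nm excitation) after 2 h CCF4-AM loading, in HCT-116 cells exposed 16 h at 37 C to compounds pinned at 217-fold dilution. Increases relative to DMSO baseline scored.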

[7] = target: Cellular tumor antigen p53 (Homo sapiens) (UniProt P04637); experiment: TOX21_p53_BLA_p4_ratio: Tox21 HCT-116 p53 Agonism Beta-lactamase Assay, Ratio, Phase 4 (AID 2283601)
In short: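 Signal is the blue/green (460nm/530nm) ratio of cleaved versus uncleaved CCF4-AM substrate, read after 2 h substrate loading. Cells were HCT116 carrying the p53-responsive beta-lactamase reporter, dosed 16 h at 37C, 5% CO2; CellTiter-Glo measured in parallel.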

[8] = Tanguay_ZF_120hpf_MORT_legacy: (Legacy) Oregon State University Tanguay Lab 120 Hour Post-fertilization zebrafish Assay for Mortality (AID 2283633);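 for AC50: fitted as increase in binary mortality versus DMSO negative control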
In short: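 Static waterborne exposure from 6 to 120 hpf at 28C of single dechorionated wild-type (5D) embryos per well, 0.64% DMSO final. Death recorded present/absent by brightfield at 24 and 120 hpf.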

[9] = Tanguay_ZF_120hpf_YSE_legacy: (Legacy) Oregon State University Tanguay Lab 120 Hour Post-fertilization zebrafish Assay for Yolk Sac Edema (AID 2283634);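 for AC50: actives raise the incidence of yolk sac edema above the DMSO baseline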
In short: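 Presence or absence of yolk sac edema was recorded at 120 hpf in surviving larvae. These were wild-type Tropical 5D embryos, chorion removed at 4 hpf, held in static exposure at 28C from 6 hpf with 0.64% DMSO vehicle.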

[10] = TOX21_p53_BLA_p5_viability: Viability Assessment in the Tox21 HCT-116 p53 Agonism Beta-lactamase Assay, Phase 5 (AID 2283600)
In short: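 After the 460/530 nm beta-lactamase measurement, the wells received an ATP-detection luciferase reagent; signal was read 30 min later at RT. Compound treatment lasted 16 h on cells pre-incubated 5 h post-seeding.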

Measured: AC50

CC[C@H](C)C(=O)O[C@H]1C[C@@H](C)C=C2C=C[C@H](C)[C@H](CC[C@@H]3C[C@@H](O)CC(=O)O3)[C@H]21
active: [1] 44.6 µM | [2] 84.3 µM | [3] 82.5 µM and 35.6 µM | [5] 79.2 µM and 27.4 µM | [6] 97.1 µM and 37.7 µM | [7] 97.1 µM | [8] 1.33 µM
inactive: [1] | [2] | [3] | [4] | [5] | [6] | [7] | [9]

Nc1ccc(Nc2ccccc2)cc1
active: [2] 86 µM | [8] 33.2 µM | [9] 27.5 µM
inactive: [1] | [2] | [3] | [4] | [5] | [6] | [10] | [7]

C[C@](N)(Cc1ccc(O)c(O)c1)C(=O)O
not listed: [10]
inactive: all other assays above

Nc1nc2ncc(CNc3ccc(C(=O)N[C@@H](CCC(=O)O)C(=O)O)cc3)nc2c(=O)[nH]1
not listed: [10]
inactive: all other assays above

COc1ccc2sc(C(=O)Nc3nnn[nH]3)c(OC(C)C)c2c1
active: [1] 13.2 µM | [3] 17.8 µM | [5] 14.3 µM
inactive: all other assays above

Cc1ccc(S(=O)(=O)O)cc1C
not listed: [10]
inactive: all other assays above

CCOc1cccc(-n2cc(C(=O)N3CCN(c4cc(C(=O)O)c5ccccc5c4)CC3)nc2-c2ccc(C)cc2)c1
active: [1] 10.6 µM | [2] 18 µM | [3] 28.6 µM | [4] 41.7 µM | [5] 13.3 µM | [6] 58.1 µM | [10] 36.4 µM | [7] 24.1 µM
inactive: [8] | [9]

Cc1[nH]cnc1C[C@H]1CCc2c(C)c3ccccc3n2C1=O
active: [4] 63.9 µM | [5] 41 µM
inactive: [1] | [2] | [3] | [5] | [6] | [7] | [8] | [9]

COC(=O)c1c(Cl)c(Cl)c(C(=O)OC)c(Cl)c1Cl
inactive: all assays above

COc1cccc(-c2ccc(/C=C\CN3CCCCCC3)cc2Cl)c1
active: [1] 57.8 µM | [2] 70.5 µM | [5] 52.5 µM | [7] 73.8 µM | [8] 32.4 µM
inactive: all other assays above

CCOC(=O)c1ccc(C2CCC(NC[C@H](O)COc3ccc(O)c(NS(C)(=O)=O)c3)CC2)cc1 (stereo not given in full)
active: [1] 70.1 µM | [2] 80.4 µM | [5] 60.2 µM | [7] 84 µM
inactive: all other assays above

CN(C)c1ccc(Cc2ccc(N(C)C)cc2)cc1
not listed: [10]
inactive: all other assays above

CCCCCCc1ccc(O)cc1O
inactive: [2] | [3] | [4] | [5] | [6] | [9]
active: [1] 69.2 µM and 73.3 µM | [2] 53.5 µM and 42.9 µM | [3] 67.1 µM | [4] 63.9 µM | [5] 69.2 µM and 73 µM | [6] 78.1 µM and 68.4 µM | [7] 51.2 µM and 63.3 µM and 39.6 µM | [8] 25.9 µM

CCOC(=O)COc1ccc2c(c1)CC(NCC(O)c1cccc(Cl)c1)CC2 (stereo not given)
active: [1] 67.3 µM | [2] 70.3 µM | [5] 80 µM | [7] 71.7 µM | [8] 15.6 µM
inactive: all other assays above

Oc1ccc2c(c1)-c1ccccc1C2
active: [7] 79.7 µM | [9] 37.6 µM
inactive: all other assays above

CCC(C)(C)C(=O)O[C@H]1C[C@@H](C)C=C2C=C[C@H](C)[C@H](CC[C@@H]3C[C@@H](O)CC(=O)O3)[C@H]21
active: [3] 75.7 µM | [5] 46.1 µM | [8] 1.45 µM | [9] 0.649 µM
not listed: [10]
inactive: all other assays above

O=P(OC(CCl)CCl)(OC(CCl)CCl)OC(CCl)CCl
active: [5] 53.8 µM | [9] 25.4 µM
inactive: all other assays above

CCc1cc(SCc2sc(-c3ccc(C(F)(F)F)cc3)nc2CN2CCN(c3ccc(OC)cc3)CC2)ccc1OCC(=O)O
active: [1] 7.48 µM | [2] 46.1 µM | [3] 17.2 µM | [4] 59.9 µM | [5] 4.42 µM | [6] 67 µM | [10] 9.98 µM | [7] 9.5 µM
inactive: [8] | [9]
